± gives the standard deviation of the averaged measurements.
Experiments:
DLD1 [1] = assay: cell viability (CellTiter-Glo) relative to plate median (fraction of plate median); higher = more viable cells; details: 5 µM; treatment time 24 h; reporter: 7TFP
In short: (§1)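 Cells were seeded in 384-well plates; these were colorectal cancer lines stably transduced with lentiviral 7TFP or TCF4/Wnt firefly luciferase reporters. After 24 h, library compounds went in at a final 5 µM, and exposure lasted 24 h. Parallel plates were then read for firefly luciferase or CellTiterGlo luminescence, each well normalised to its plate median, with two independent replicates averaged.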

HCT116 = assay: as above; details: 5 µM; treatment time 24 h; reporter: TCF4/Wnt
In short: as §1

SW480 [2] = assay: as above; details: 5 µM; treatment time 24 h; reporter: 7TFP
In short: as §1

DLD1 [3] = assay: TCF/Wnt firefly luciferase reporter signal relative to plate median (fraction of plate median); higher = higher Wnt reporter signal; details: 5 µM; treatment time 24 h; reporter: 7TFP
In short: as §1

SW480 [4] = assay: as above; details: 5 µM; treatment time 24 h; reporter: 7TFP
In short: as §1

SMILES	cell viability (DLD1 [1])	cell viability (HCT116)	cell viability (SW480 [2])	TCF/Wnt firefly luciferase reporter signal (DLD1 [3])	TCF/Wnt firefly luciferase reporter signal (SW480 [4])
CC1(C)C=Cc2c(cc3occ(-c4ccc5c(c4)OCO5)c(=O)c3c2O)O1	0.951 ± 0.083	0.926 ± 0.17	0.952 ± 0.042	0.909 ± 0.012	1 ± 0.042
Nc1ccc(C(=O)Oc2ccccc2)c(O)c1	1.05 ± 0.096	1.16 ± 0.064	1.05 ± 0.042	1.08 ± 0.14	1.03 ± 0.035
C/C=C/C=C/[C@@H]1O[C@](O)([C@H](CC)C(=O)NC/C=C/C=C(\C)[C@@H](OC)[C@@H](C)[C@@H]2O[C@H](/C=C/C=C/C=C(\C)C(=O)c3c(O)ccn(C)c3=O)[C@H](O)[C@@H]2O)C[C@H](O)C1(C)C (single isomer, unassigned; isomere) [Heneicomycin (Isomere)]	0.948 ± 0.037	1.04 ± 0.14	1.035 ± 0.0071	1.05 ± 0.064	1.03 ± 0.021
C[C@@H]1CC2C3C[C@H](F)C4=CC(=O)C=C[C@]4(C)[C@@]3(F)[C@@H](O)C[C@]2(C)[C@@]1(O)C(=O)COC(=O)C(C)(C)C (stereo not given in full)	1.01 ± 0.021	0.925 ± 0.039	1 ± 0.025	1.16 ± 0.064	1.085 ± 0.0071
Cc1ccccc1N1C(=O)c2cc(S(N)(=O)=O)c(Cl)cc2NC1C (stereo not given)	1.06 ± 0.078	1.02 ± 0.035	1.02	1.03 ± 0.072	0.938 ± 0.19
COCCc1ccc(OCC(O)CNC(C)C)cc1 (stereo not given)	1.14 ± 0.057	0.959 ± 0.025	1.01 ± 0.018	1.14 ± 0.042	1.055 ± 0.0071
CC(=O)C1=C(CO)C(=O)c2cccc(O)c2C1=O [Bhimamycin E]	1.05 ± 0.042	1.04 ± 0.068	0.9945 ± 0.0021	0.983 ± 0.14	1.01
CC(=O)OCC(COC(C)=O)OC(C)=O	0.905 ± 0.08	0.962 ± 0.082	0.948 ± 0.0099	0.929 ± 0.079	1 ± 0.011
C=C[C@@]1(C)CC(=O)[C@]2(O)[C@@]3(C)[C@@H](O)CCC(C)(C)[C@@H]3[C@H](O)[C@H](OC(C)=O)[C@@]2(C)O1	1.09 ± 0.099	0.942 ± 0.069	1.12 ± 0.021	1.23 ± 0.05	1.14 ± 0.099
CNCC[C@H](Oc1cccc2ccccc12)c1cccs1	1.03 ± 0.067	1.06 ± 0.021	1.05 ± 0.028	0.87 ± 0.023	0.97 ± 0.021
C[C@@H]1CC[C@@]2(OC1)O[C@H]1C[C@H]3[C@@H]4CC[C@@H]5C[C@@H](O)CC[C@]5(C)[C@H]4CC[C@]3(C)[C@H]1[C@@H]2C	0.993 ± 0.038	1.09 ± 0.05	1.01 ± 0.05	0.956 ± 0.09	1.04 ± 0.071
Cc1ccc(C(=O)Nc2ccc(S(=O)(=O)O)c3cc(S(=O)(=O)O)cc(S(=O)(=O)O)c23)cc1NC(=O)c1cccc(NC(=O)Nc2cccc(C(=O)Nc3cc(C(=O)Nc4ccc(S(=O)(=O)O)c5cc(S(=O)(=O)O)cc(S(=O)(=O)O)c45)ccc3C)c2)c1	1.02 ± 0.068	0.929 ± 0.13	1.04 ± 0.035	0.936 ± 0.018	0.954 ± 0.11
COc1c2c(c(O)c3c4c(c(C)cc13)C1OC3(C(OC)OC)OC1C(O[C@H]1C[C@@H](O)[C@@](O)(C(C)=O)[C@H](C)O1)(O4)C3(O)CO)C(=O)C(O)CC2O[C@H]1C[C@@](C)(O)[C@H](OC(C)=O)[C@H](C)O1 (stereo not given in full) [Trioxacarcin B]	1.09 ± 0.29	1.11 ± 0.014	1.06	0.739 ± 0.21	0.893 ± 0.14

Source: the supplement of paper PMC6522484
